BRCA1 expr act: BRCA1 expression activation; MCF7-BRCA1-FFLuc reporter, luminescence, 48 h; response scale: scaled: vehicle 0%, 10 µM genistein 100%; Potency, µM (series often up to 46.1 µM), without a hit: at the highest dose activation, hits mostly activators; 380,000 tested, 1.1% active; further: potency means the concentration at half of the fitted maximal effect; nearly all actives have a fitted effect of over 80% in size
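MCF7 cells carrying a BRCA1-firefly luciferase reporter (2000 cells/well, phenol-red free MEM) were attached for 2 h at 37 °C, then given compounds for 48 h. Luminescence was read 15 min after luciferase reagent; activity normalized to genistein (10 microM) and DMSO.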
IDH1 R132H inh: blocks human mutant IDH1 R132H enzyme | O75874 | 390,000 tested, 0.093% active | Potency, µM (titrated, usually from 76.6 µM), for the others: at the highest dose activity change, negative = inhibition, most hits filed as inhibitors | IDH1-R132H enzyme, NADPH consumption, diaphorase/resazurin fluorescence | AID 602179; further: potency means the concentration at half of the fitted maximal effect; on the % scale 0 is the no-effect control and ±100 the full control effect; nearly all actives have a fitted effect of over 65% in size
Target sequence (O75874 whole entry R132H, stated change not applied): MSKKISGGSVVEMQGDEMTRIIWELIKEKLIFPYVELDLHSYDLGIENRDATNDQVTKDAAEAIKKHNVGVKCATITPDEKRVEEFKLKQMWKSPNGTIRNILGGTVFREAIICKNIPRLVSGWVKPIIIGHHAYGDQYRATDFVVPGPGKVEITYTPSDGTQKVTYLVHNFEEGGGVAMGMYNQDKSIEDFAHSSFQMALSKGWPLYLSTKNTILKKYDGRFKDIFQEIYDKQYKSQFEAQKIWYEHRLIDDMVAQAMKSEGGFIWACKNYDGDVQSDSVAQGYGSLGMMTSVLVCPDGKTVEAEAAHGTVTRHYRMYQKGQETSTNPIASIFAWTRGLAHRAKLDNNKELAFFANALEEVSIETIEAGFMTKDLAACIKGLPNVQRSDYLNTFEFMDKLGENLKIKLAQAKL
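IDH1-R132H (0.5 ug/mL) preincubated 30 min with compound, then NADPH (0.016 mM) and alpha-KG (2 mM) added; 80 min at RT, pH 7.5. Remaining NADPH coupled via diaphorase/resazurin to fluorescence (540/590 nm); concentration-response curves normalized to no-enzyme control.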
gsp agonist: activates gsp, the McCune-Albright syndrome mutation | gsp mutant cells, cAMP HTRF, 30 min | Potency, µM (top dose mostly 76.9 µM), without a hit: at the highest dose activation (cAMP increase), hits mostly activators | 340,000 tested, 0.13% active | AID 624287; active means well fitted activation curve with a large enough effect; inconclusive means small, poorly fitted or top-dose-only effect, or another doubt; inactive means no such curve, though single readings can be large or run the other way; cell line not stated here;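 further: phosphodiesterase inhibitor Ro 20-1724 added with compounds to block cAMP breakdown; potency means the concentration at half of the fitted maximal effect; nearly all actives have a fitted effect of over 60% in size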
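Cells stably selected in G418 were plated at 2000/well, grown 16-24 hr, then given compounds in DMSO with the PDE inhibitor […] (300 uM solution added) for 30 min at 37C; cAMP was read by HTRF.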
IL2 activator: IL-2 activation; AID 652025; activation, % (series mostly up to about 46 µM); IL-2 activation reporter assay, cell-based qHTS; stimulated with anti-CD3/CD4/CD28 beads; in transgenic mouse T cells; 360,000 tested, 0.065% active; in the data active means activation above about 50%; inconclusive means mostly about 30% to 49%; further: 0% is about no effect
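Readout is EGFP and DsRed signal by fluorescent plate cytometry after 18 h at 37 degrees C. Transgenic mouse T cells (750/well) received compound for 60 min before bead stimulation (anti-CD3, anti-CD4, anti-CD28); memory T cells served as non-tolerant control.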
gsp antag: antagonists of gsp mutant (McCune-Albright syndrome); gsp-mutant cells, cAMP HTRF, 30 min; Potency, µM (top dose mostly 76.9 µM), without a hit: at the top dose activity change, negative = inhibition, hits mostly inhibitors; 340,000 tested, 0.4% active; calls by dose curve; cell line not stated here;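 further: intracellular cAMP measured with PDE inhibitor Ro 20-1724 present during compound exposure; potency means the concentration at half of the fitted maximal effect; on the % scale 0 is the no-effect control and ±100 the full control effect; nearly all actives have a fitted effect of over 65% in size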
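Cells in G418 medium, seeded 16-24 h, 37C; buffer exchange to DPBS + 1 mM CaCl2, 0.5 mM MgCl2, 0.05% BSA; cpds in DMSO + […] (300 uM stock), 30 min 37C; HTRF cAMP detection.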
An asterisk follows results filed as active; [ ] = another dose, or the depositor's remark. Hits are enriched below; roughly 1.5% of the tested compounds scored in any of these assays. Unless noted, the call rests on the fitted dose curve; in most records, active means well fitted curve in the direction sought with a large enough effect; inconclusive means small, poorly fitted or top-dose-only effect, or another doubt; inactive means no such curve, though single readings can be large; an effect the other way counts as inactive or inconclusive.

What do the screens show for `CSCC(=O)N1CCc2ccc(NC(=O)c3ccccc3Cl)cc2C1`?
BRCA1 expr act: 10µM*; IDH1 R132H inh: -4%; gsp agonist: -58%; IL2 activator: -1; gsp antag: -6%

Results for COC(=O)c1ccc2c(c1)C(C)(C)C(/C=C/c1ccccc1O)=[N+]2C ?
BRCA1 expr act: -96%; IDH1 R132H inh: 35µM*; gsp agonist: inconclusive; IL2 activator: -4; gsp antag: 16%

How did Cn1ncc2c(Nc3ccc(Cl)c(Cl)c3)ncnc21 do in these assays?
BRCA1 expr act: 21%; IDH1 R132H inh: 1%; gsp agonist: 7%; IL2 activator: -1; gsp antag: -4%

What do the screens show for `O=C(Nc1ccccc1N1CCOCC1)c1ccccc1NS(=O)(=O)c1ccc(F)cc1`?
BRCA1 expr act: 7%; IDH1 R132H inh: -2%; gsp agonist: 5%[15.4 µM]; IL2 activator: 1; gsp antag: -8%

What do the screens show for `CCCCNc1ccc2c(c1)C1CC2CCN1C(=O)OCc1ccccc1` (configuration not stated)?
BRCA1 expr act: 8.9µM*; IDH1 R132H inh: 4%[38.3 µM]; IL2 activator: -1; gsp antag: -15%

What do the screens show for `Cc1ccc(Cl)cc1N1CCN(C(=O)c2cn(C)c3ccc(S(=O)(=O)N4CCCC4)cc3c2=O)CC1`?
IDH1 R132H inh: 12%

How did COc1cc(/C=N/N2CCN(c3ccc(Cl)cc3)CC2)cc(OC)c1OC(C)=O do in these assays?
BRCA1 expr act: 3%; IDH1 R132H inh: -7%; gsp agonist: inconclusive; IL2 activator: 0; gsp antag: 3%

What do the screens show for `COc1ccccc1N1CCN(C(=S)Nc2ccc(S(=O)(=O)N3CCOCC3)cc2)CC1`?
BRCA1 expr act: -37%; IDH1 R132H inh: 0%; gsp agonist: 4%[15.4 µM]; IL2 activator: -1; gsp antag: 32µM*

What do the screens show for `C[C@@H]1CN([C@H](C)CO)C(=O)CCCn2cc(nn2)CO[C@H]1CN(C)S(=O)(=O)c1ccccc1C#N`?
BRCA1 expr act: 4%; IDH1 R132H inh: 8%; gsp agonist: -38%; IL2 activator: 1

What do the screens show for `Cc1ccc(N2C(=O)c3n[nH]c(C)c3C2c2ccccc2Cl)cc1` (configuration not stated)?
BRCA1 expr act: -5%; IDH1 R132H inh: -12%

What do the screens show for `CS(=O)(=O)c1ccc2nc(NC(=O)c3cccc([N+](=O)[O-])c3)sc2c1`?
BRCA1 expr act: 5.6µM*; IDH1 R132H inh: 20%; gsp agonist: inconclusive; IL2 activator: 1; gsp antag: inconclusive

Results for CCOCC(=O)Nc1c(C(=O)Nc2ccc3c(c2)OCCO3)oc2ccccc12 ?
BRCA1 expr act: 2µM*; IDH1 R132H inh: 5%; gsp agonist: 7%[15.4 µM]; IL2 activator: -5; gsp antag: -17%

What do the screens show for `Cc1[nH]c2ccccc2c1C(=O)C(=O)Nc1ccc2c(c1)OCO2`?
BRCA1 expr act: 2.5µM*; IDH1 R132H inh: 2%; gsp agonist: 0%; IL2 activator: 1; gsp antag: 4%

How did COc1ccc(C(=O)N2CCOCC2c2cc(C(=O)NCc3ccccc3)no2)cc1 (configuration not stated) do in these assays?
BRCA1 expr act: 13%; IL2 activator: 1

Results for O=C(CSc1ccc2nnc(-c3cccs3)n2n1)N1CCOCC1 ?
BRCA1 expr act: -16%; IDH1 R132H inh: 7%; gsp agonist: inconclusive; IL2 activator: 1; gsp antag: 8%

Results for O=C(NCC(=O)N1CCCCC1)c1sc2ccccc2c1Cl ?
BRCA1 expr act: 4.5µM*; IDH1 R132H inh: 4%; gsp agonist: 20%; IL2 activator: 1; gsp antag: 5%

How did COc1ccc(-c2csc(N(CCCN(C)C)C(=O)c3cccs3)n2)cc1 do in these assays?
BRCA1 expr act: -5%; IDH1 R132H inh: 2%; gsp agonist: -8%; IL2 activator: -1; gsp antag: 11%

Results for O=C(CCc1ccccc1)Nc1ccc(N2CCCCC2)cc1 ?
BRCA1 expr act: 11µM*; IDH1 R132H inh: 3%; gsp agonist: 22%; IL2 activator: 0; gsp antag: 7%

How did Cc1nc(SCC(=O)Nc2ccc3c(c2)OCO3)c(C#N)c2c1CCCC2 do in these assays?
BRCA1 expr act: 7.1µM*; IDH1 R132H inh: 12%; gsp agonist: 4%; IL2 activator: 1; gsp antag: inconclusive

Results for COc1cccc2oc3cc(C#Cc4ccccn4)ccc3c(=O)c12 ?
BRCA1 expr act: 8.9µM*; IDH1 R132H inh: -9%; gsp agonist: -2%; IL2 activator: 0; gsp antag: -13%

How did Cc1ccc(NC(=S)NC(=O)c2ccc(Br)o2)c(C)c1 do in these assays?
BRCA1 expr act: 4µM*; IDH1 R132H inh: 11%; gsp agonist: 3%; IL2 activator: 0; gsp antag: -6%

How did CCOC(=O)[C@]12CCCC=C1N(Cc1ccc(Cl)cc1Cl)C(=O)[C@H](CC(=O)NCC13CC4CC(CC(C4)C1)C3)C2 do in these assays?
BRCA1 expr act: -31%; IL2 activator: 3

Results for CCc1cc2c(=O)nc3n(c2s1)Cc1ccccc1/C3=C(/O)c1cccc([N+](=O)[O-])c1 ?
BRCA1 expr act: -5%; IDH1 R132H inh: 5%; gsp agonist: 3.2µM*; IL2 activator: 0; gsp antag: 11%

Results for Cc1cccc(Nc2ncnc3nc[nH]c23)c1 ?
BRCA1 expr act: 41%; IDH1 R132H inh: 13%; gsp agonist: -14%; IL2 activator: 0; gsp antag: -1%

How did O=C(CCC1CCN(Cc2ccc(Cl)cc2)CC1)NC1CC1 do in these assays?
BRCA1 expr act: -20%; IDH1 R132H inh: -4%; gsp agonist: 0%[15.4 µM]; IL2 activator: 0; gsp antag: -10%

What do the screens show for `COc1ccc(CCN2C(=O)c3[nH]nc(-c4ccccc4O)c3C2c2cccc(O)c2)cc1OC` (configuration not stated)?
BRCA1 expr act: -35%; IDH1 R132H inh: -14%; gsp agonist: -10%; IL2 activator: -2; gsp antag: -6%

How did CCCCCCn1c(=O)n2n(c1=O)C[C@]1(OC(=O)NCc3ccco3)CN(S(=O)(=O)c3ccc(C)cc3)C[C@]1(O)C2 do in these assays?
BRCA1 expr act: -12%; IDH1 R132H inh: -4%; gsp agonist: -66%; IL2 activator: -1

How did CCc1ccc(-c2ccc(SCC(=O)NCC3CCCO3)nn2)cc1 (configuration not stated) do in these assays?
BRCA1 expr act: 2.5µM*; IDH1 R132H inh: -1%; gsp agonist: 10%[15.4 µM]; IL2 activator: -1; gsp antag: -9%

Results for CC(=O)O/N=C(\N)c1ccc(-c2csnn2)cc1 ?
BRCA1 expr act: 11µM*; IDH1 R132H inh: 10%; gsp agonist: -9%[15.4 µM]; IL2 activator: 1; gsp antag: 3%

Results for CCOC(=O)c1cccc(NC(=O)c2cc(S(=O)(=O)N3CCCCCC3)cn2C)c1 ?
BRCA1 expr act: -65%; IDH1 R132H inh: -1%

What do the screens show for `CNc1ccc(C=C2C=CC=C2)cc1`?
BRCA1 expr act: 0%

How did CC(C)CCN1CCN(Cc2cccn2-c2cccnc2)CC1CCO (configuration not stated) do in these assays?
BRCA1 expr act: -7%; IDH1 R132H inh: -6%; gsp agonist: -21%; IL2 activator: 1; gsp antag: 2%

How did CN(C)c1ccc(/C=C/c2sc3ccccc3[n+]2Cc2ccccc2)cc1 do in these assays?
BRCA1 expr act: 6%

How did CN(Cc1nccn1C)C(=O)c1ccc2nc(Cc3ccccc3F)oc2c1 do in these assays?
BRCA1 expr act: 13µM*; IDH1 R132H inh: 5%; gsp agonist: 7%; IL2 activator: -1; gsp antag: -1%

What do the screens show for `COc1cc(OC)cc(-c2n[nH]c(=S)n2-c2ccc3c(c2)OCO3)c1`?
BRCA1 expr act: -21%; IDH1 R132H inh: -1%; gsp agonist: 7.1µM*; IL2 activator: 0; gsp antag: -15%
